# Source: PubChem BioAssay (NCATS)
# Inconclusive results are not listed. Unmarked numbers belong to inactive results. Calls of active or inactive are those of the source. Calls follow the shape of the dose curve; as a rule, active = well fitted inhibition curve with a large enough effect; inconclusive = small, poorly fitted or top-dose-only effect; inactive = no such curve, though single readings can be large or run the other way.
# Assay: qHTS to identify inhibitors of the type 1 interferon - major histocompatibility complex class I in skeletal muscle: primary screen against the NCATS Mechanism Interrogation Plate v5.0 (MIPE) Libary (AID 1347411); also: nearly all actives have a fitted effect of over 65% in size;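 as to activity change, negative = inhibition: plate controls were vehicle for no effect and reference inhibitor for full effect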
# Conditions: iHSKM cells + IFN-b, HiBiT-tagged MHC-I luminescence, 24 h; series mostly up to 45.8 µM; activity change, negative = inhibition: at the top concentration
# Source text: Assay Submitter (PI): Travis B. Kinder Ph.D. & James Inglese Ph.D.
# Assay Development and Screening Technology Laboratory (ADST)
# National Center for Advancing Translational Sciences (NCATS), Rockville, MD
# National Institute of Health (NIH), Bethesda, Maryland
# Idiopathic inflammatory myopathies, collectively referred to as myositis, are a group of rare autoimmune diseases characterized by skeletal muscle inflammation, weakness, and usually accompanied by systemic pathologies of the skin, lungs, or vasculature. Current immunosuppressive therapies and glucocorticoids are often not curative and are accompanied by harsh side effects, especially in children with juvenile myositis. We initiated a drug repurposing and development program to identify more targeted, less toxic therapeutics to treat myositis. Although its cause is not known, muscle from a subset of patients have an abundance of the inflammatory type 1 interferon (IFN) and a down-stream product major histocompatibility complex class I (MHC class I), which are both thought to contribute to damage and weakness. We conducted quantitative high throughput screening on 6,576 compounds (4,679 unique) through a series of cell-based assays to identify those that inhibit the IFN-stimulated expression of MHC class I in muscle precursor cells (myoblasts). The compound identification and evaluation strategy utilized a primary screen with reporter-tagged MHC class I in genome-engineered myoblasts, ATP content counter screen for viability, HLA-ABC immunofluorescence secondary screen, and HLA-B RT-qPCR tertiary screen.
# The primary screen utilized CRISPR/Cas9 genome-engineering of immortalized human myoblasts, C25cl48, where a pro-luminescent reporter HiBit was fused to the C-terminus of endogenous MHC class I allele HLA-B*08:01 (HLA-B HiBit myoblasts). HiBit is an 11 amino acid fragment of NanoLuc luminescent reporter (Promega Corporation), and when complexed to the larger LgBit fragment, the reconstituted enzyme produces light in the presence of furimazine substrate (Schwinn et al., 2018). Briefly, HLA-B HiBit myoblasts were plated into 1536-well plates, treated with 4.0 ng/ml human IFN-beta and 2,480 compounds from the NCATS Mechanism Interrogation Plate v5.0 (MIPE5.0) in an 11-point, 1:3 titration with a high final concentration of 46 uM. After 24 hrs of treatment, cells were assayed by Nano-Glo HiBiT Lytic Detection System (Promega) and luminescence measured by a ViewLux 1430 Ultra HTS (Perkin Elmer).
# Schwinn MK, Machleidt T, Zimmerman K, Eggers CT, Dixon AS, Hurst R, Hall MP, Encell LP, Binkowski BF, Wood K V. 2018. CRISPR-Mediated Tagging of Endogenous Proteins with a Luminescent Peptide. ACS Chem Biol 13:467-474. doi:10.1021/acschembio.7b00549
# PROTOCOL TABLE (as described by Inglese et al., 2007)
# SEQUENCE No. (e.g., 1, 2, 3, etc.); […] (e.g., Cells, Incubation, Reagent, etc.); VALUE; DESCRIPTION
# 1a; Cells; 5 uL; Use a Multidrop Combi (Thermo Scientific) to seed 300 cells/well into 24 Greiner 1536 well white/solid bottom, high base, TC plates in 5 ul/well of iHSKM growth medium (GM) without dexamethasone into columns 1+2. Add metal lids with gas-exchange holes
# 1b; Cells; 5 uL; Use a Multidrop Combi (Thermo Scientific) to seed 300 cells/well into 24 Greiner 1536 well white/solid bottom, high base, TC plates in 5 ul/well of iHSKM GM without dexamethasone + 4 ng/ml IFN-b into columns 3 - 48. Add metal lids with gas-exchange holes
# 2; Incubate; 1 hr; Incubate at 37 C, 5% CO2, 95% RH
# 3; Compounds; 23 nl; Use Pin Tool (Wako) to transfer DMSO control, ruxolitinib IFN-b inhibitor control [High Concentration = 80 uM final, 16-pt, 1:2 in duplicate], and library compounds in DMSO
# 4; Incubate; 24 hrs; Incubate at 37 C, 5% CO2, 95% RH
# 5; Dispense; 2.5 ul; Use BioRAPTR FRD (Beckman Coulter) to add HiBit lytic reagent
# 6; Incubate; 10 min; Incubate in the dark at ambient temperature for lysis
# 7; Detector; 5 sec; Measure luminescence with ViewLux 1430 Ultra HTS (Perkin Elmer). […]
# Potency is read from the fitted curve at half-maximal effect.
Structure (SMILES),"activity change, negative = inhibition",Potency
CC(C)(C)NC(=O)[C@H]1CC[C@H]2[C@@H]3CC[C@H]4NC(=O)C=C[C@]4(C)[C@H]3CC[C@]12C,-1.82%,
O=C(O)c1cc(=O)[nH]c(=O)[nH]1,12.7%,
COC(c1ccccc1)(c1ccccc1)[C@H](Oc1nc(C)cc(C)n1)C(=O)O,-26.8%,
CC(=O)Oc1ccccc1C(=O)Nc1ncc([N+](=O)[O-])s1,,23.4 µM (active)
OC(Cn1cncn1)(Cn1cncn1)c1ccc(F)cc1F,8.98%,
CC(=O)CC(c1ccccc1)c1c(O)c2ccccc2oc1=O (stereo not given),,13.1 µM (active)
S=P(N1CC1)(N1CC1)N1CC1,-1.9%,
CCC(=O)O[C@]1(C(=O)CCl)[C@@H](C)C[C@H]2[C@@H]3CCC4=CC(=O)C=C[C@]4(C)[C@@]3(F)[C@@H](O)C[C@@]21C,-41.2%,
CC1=NN(c2ccccc2)C(=O)C1,-8.2%,
CC(C)C[C@H](NC(=O)[C@H](CCc1ccccc1)NC(=O)CN1CCOCC1)C(=O)N[C@@H](Cc1ccccc1)C(=O)N[C@@H](CC(C)C)C(=O)[C@@]1(C)CO1,,0.0262 µM (active)
CC(N)C12CC3CC(CC(C3)C1)C2 (stereo not given),10.5%,
CC(=O)[C@H]1CC[C@H]2[C@@H]3CC=C4C[C@@H](O)CC[C@]4(C)[C@H]3CC[C@]12C,7.73%,
Cc1oc(=O)oc1CN1CCN(c2cc3c(cc2F)c(=O)c(C(=O)O)c2n3C(C)S2)CC1 (stereo not given),-25.5%,
CCOC(=O)[C@H](CCc1ccccc1)N[C@H]1CS[C@H](c2cccs2)CN(CC(=O)O)C1=O,-3.4%,
CC(C(=O)O)c1ccc2c(c1)CC(=O)c1ccccc1S2 (stereo not given),-18.1%,
Nc1nc(N)c2nc(CNc3ccc(C(=O)NC(CCC(=O)O)C(=O)O)cc3)cnc2n1 (stereo not given),7.67%,
COCCCOc1cc(C[C@@H](C[C@H](N)[C@@H](O)C[C@H](C(=O)NCC(C)(C)C(N)=O)C(C)C)C(C)C)ccc1OC,-6.71%,
CN(Cc1cc(Br)cc(Br)c1N)C1CCCCC1,-6.33%,
CC(C)OC(=O)C(C(=O)OC(C)C)=C1SC=CS1,-4.65%,
COc1ncnc(NS(=O)(=O)c2ccc(N)cc2)c1OC,-13.9%,

Structure (SMILES),"activity change, negative = inhibition",Potency
C#CCN[C@@H]1CCc2ccccc21,13.9%,
CCN(CC)CCn1c(=O)c(Cc2ccc(OC)cc2)nc2ccccc21,-3.75%,
CCCCCCNC(=O)n1cc(F)c(=O)[nH]c1=O,7.54%,
C[C@@H]1CN(c2c(F)c(N)c3c(=O)c(C(=O)O)cn(C4CC4)c3c2F)C[C@H](C)N1,-16.2%,
CNC(=O)c1cc(Oc2ccc(NC(=O)Nc3ccc(Cl)c(C(F)(F)F)c3)cc2)ccn1,,16.5 µM (active)
OCc1ccc(-c2nn(Cc3ccccc3)c3ccccc23)o1,-16.9%,
CCOCC(O)COc1ccc(NC(=O)CC[S+](C)C)cc1 (stereo not given),-8.14%,
CC[C@H](C)C(=O)O[C@H]1C[C@@H](C)C=C2C=C[C@H](C)[C@H](CC[C@@H]3C[C@@H](O)CC(=O)O3)[C@H]21,13.8%,
CC[C@H](NC(C)C)[C@H](O)c1ccc(O)c2[nH]c(=O)ccc12,-14.4%,
CCOC(=O)c1ccc(OC(=O)CCCCCN=C(N)N)cc1,-22.3%,
CNNCc1ccc(C(=O)NC(C)C)cc1,7.49%,
Cc1nnc(C(=O)NC(C)(C)c2nc(C(=O)NCc3ccc(F)cc3)c(O)c(=O)n2C)o1,-0.415%,
CN(C)CCc1c[nH]c2ccc(CS(=O)(=O)N3CCCC3)cc12,-4.2%,
CC(C)Cn1cnc2c(N)nc3ccccc3c21,-14.7% [at 15.5 µM],
COc1c(N2CCNC(C)C2)c(F)cc2c(=O)c(C(=O)O)cn(C3CC3)c12 (stereo not given),-5.25%,
C[C@]12C=CC(=O)C=C1CC[C@@H]1[C@@H]2C(=O)C[C@@]2(C)[C@H]1CC[C@]2(O)C(=O)CO,-18.7%,
CCCc1nc(C)c2c(=O)[nH]c(-c3cc(S(=O)(=O)N4CCN(CC)CC4)ccc3OCC)nn12,26.2%,
NNC(=O)c1ccncc1,-8.49%,
CNC1CCCN(c2c(F)cc3c(=O)c(C(=O)O)cn(C4CC4)c3c2OC)C1 (stereo not given),-13%,
O=C(O)CSCC(=O)NC1CCSC1=O (stereo not given),-7.5%,
